Screens as filed in PubChem.
JMJD2A Tudor inh: qHTS Assay for Inhibitors of JMJD2A-Tudor Domain | Lysine-specific demethylase 4A (Homo sapiens), O75164 | AlphaScreen JMJD2A-Tudor / H3K4me3 peptide binding | Potency, µM (series often up to 114 µM), most hits filed as inhibitors | 390,000 tested, 4.4% active | AID 504339, 2011; also: nearly all actives have a fitted effect of over 50% in size
L3MBTL1 block: qHTS Assay for the Inhibitors of L3MBTL1. AlphaScreen L3MBTL1–H3K9me1 peptide binding. AID 485360, 2010. Lethal(3)malignant brain tumor-like protein 1 (Homo sapiens), Q9Y468. Potency, µM (highest dose often 57.1 µM), usual class: inhibitors. 230,000 tested, 0.66% active; also: nearly all actives have a fitted effect of over 60% in size
Target sequence (Q9Y468 whole entry, looked up): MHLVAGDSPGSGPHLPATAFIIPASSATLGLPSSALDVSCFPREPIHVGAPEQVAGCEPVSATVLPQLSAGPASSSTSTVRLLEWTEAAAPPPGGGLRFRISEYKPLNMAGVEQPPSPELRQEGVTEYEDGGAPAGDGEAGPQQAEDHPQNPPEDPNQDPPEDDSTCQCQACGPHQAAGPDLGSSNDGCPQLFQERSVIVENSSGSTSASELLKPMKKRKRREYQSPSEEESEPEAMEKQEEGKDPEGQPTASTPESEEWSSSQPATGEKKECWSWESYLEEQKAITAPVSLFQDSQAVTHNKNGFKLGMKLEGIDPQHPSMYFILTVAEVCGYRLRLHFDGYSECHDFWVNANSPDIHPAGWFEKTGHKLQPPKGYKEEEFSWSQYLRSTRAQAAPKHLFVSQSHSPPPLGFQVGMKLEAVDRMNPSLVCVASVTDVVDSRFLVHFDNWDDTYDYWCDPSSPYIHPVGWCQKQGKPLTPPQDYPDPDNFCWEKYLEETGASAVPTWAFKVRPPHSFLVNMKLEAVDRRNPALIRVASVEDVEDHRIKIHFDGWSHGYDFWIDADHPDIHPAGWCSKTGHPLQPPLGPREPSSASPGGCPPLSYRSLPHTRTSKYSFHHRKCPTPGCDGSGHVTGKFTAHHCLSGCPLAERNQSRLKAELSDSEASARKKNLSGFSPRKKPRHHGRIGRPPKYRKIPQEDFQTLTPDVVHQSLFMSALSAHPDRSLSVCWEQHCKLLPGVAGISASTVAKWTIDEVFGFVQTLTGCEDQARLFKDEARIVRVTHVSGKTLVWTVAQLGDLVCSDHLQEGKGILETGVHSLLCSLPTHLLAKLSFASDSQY
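L3MBTL1 (50 nM) pre-complexed 30 min with biotinylated H3(1-15)K9me1 peptide (75 nM), then compounds added for 30 min at room temperature; AlphaScreen streptavidin donor/nickel chelate acceptor beads (10 ug/mL final) read after 30 min dark incubation.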
G9a inh: qHTS Assay for Inhibitors of Histone Lysine Methyltransferase G9a; Potency, µM (highest dose often 102 µM), most hits filed as inhibitors; 350,000 tested, 8.8% active; Histone-lysine N-methyltransferase EHMT2 (Homo sapiens), Q96KQ7; AID 504332, 2011; G9a H3K9 monomethylation, AlphaScreen, 2 h; also: nearly all actives have a fitted effect of over 75% in size
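AlphaScreen read-out: biotin-H3K9 peptide (500 nM) methylation by 20 nM enzyme with 20 uM SAM, 2 h at room temperature after 15 min compound preincubation; anti-monomethyl H3K9 antibody plus donor/acceptor beads, 10 min dark.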
BAZ2B inh: qHTS Assay for Inhibitors of BAZ2B. Potency, µM (series often up to 114 µM), actives largely listed as inhibitors. 360,000 tested, 4.4% active. Bromodomain adjacent to zinc finger domain protein 2B (Homo sapiens), Q9UIF8. AlphaScreen BAZ2B-H3K14Ac peptide displacement; also: nearly all actives have a fitted effect of over 60% in size
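AlphaScreen displacement: compounds (up to 110uM) incubated 30 min at room temperature with a preformed 50 nM BAZ2B/50 nM biotinylated H3K14Ac peptide complex in PBS pH 7.4 with Tween-20. Donor and acceptor beads at 10 ug/mL final added, 20 min light-protected before reading.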
Sfp PPTase inh: qHTS Assay for Inhibitors of Bacillus subtilis Sfp phosphopantetheinyl transferase (PPTase). 4'-phosphopantetheinyl transferase ffp (Bacillus subtilis), Q9F4F7. Biochemical Sfp PPTase activity, qHTS. Potency, µM, hits mostly inhibitors. 310,000 tested, 3.5% active. AID 1490, 2009;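 also: the enzyme is Sfp with the accession as filed and its product quenches rhodamine fluorescence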
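With Hepes-Na pH 7.6 buffer containing 10 mM MgCl2, Sfp (15 nM) modified BHQ-2-YbbR (12.5 uM) using rhodamine-CoA (5 uM). Two reads 30 minutes apart at 525/598 nm yielded each well's rate.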
HP1b chromo inh: HTS for Inhibitors of HP1-beta Chromodomain Interactions with Methylated Histone Tails; Potency, µM (doses to about 114 µM), usual class: inhibitors; AlphaScreen HP1-beta / biotin-H3K9me3 peptide binding; AID 540317, 2011; 390,000 tested, 0.56% active; also: nearly all actives have a fitted effect of over 70% in size
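AlphaScreen: HP1-beta (50 nM) preformed 30 min with biotin-H3(1-18)K9me3 peptide (50 nM) in PBS pH 7.4, 0.01% Tween-20. Compound added for 30 min at RT, then streptavidin donor/nickel chelate acceptor beads (10 ug/mL) for 30 min.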
Hits are given with their value; 0 = inactive; ? = inconclusive; - = not tested or not shown; [ ] = dose if it differs, or a comment. Rows were chosen to be rich in hits. Some 12% of all compounds tested hit in one or more screens of this group. Calls follow the shape of the dose curve; as a rule, active = well fitted curve in the direction sought with a large enough effect; inconclusive = small, poorly fitted or top-dose-only effect, or another doubt; inactive = no such curve, though single readings can be large; an effect the other way counts as inactive or inconclusive.

SMILES	JMJD2A Tudor inh	L3MBTL1 block	G9a inh	BAZ2B inh	Sfp PPTase inh	HP1b chromo inh
CC1=NOC(=O)/C1=C/c1ccc(O)cc1	15.8µM	0	50.1µM	50.1µM	39.8µM	0
Cc1ccc(-c2nn(-c3ccccc3)cc2/C=N/n2c(-c3ccncc3)n[nH]c2=S)cc1	?	0	?	0	0	0
Cc1ccc2sc(N(CCCN(C)C)C(=O)c3ccc(Br)s3)nc2c1C	?	0	35.5µM	?	0	0
NCCC[C@@H](CC(=O)N[C@@H]1CCNC[C@H]1C(=O)N[C@H](CC(=O)N[C@@H](CCC(=O)O)CC(=O)O)Cc1ccccc1)NC(=O)C[C@H](Cc1ccccc1)NC(=O)[C@@H]1CCCC[C@H]1N	-	-	-	-	0	-
CC(C)OC(=O)c1cccc(C(=O)Oc2ccc(Br)cc2)n1	0	0	0	0	0	0
Cc1ccc(OCc2n[nH]c(=S)n2-c2ccc(Cl)cc2)cc1	?	0	3.2µM	0	0	0
O=C(NCCc1ccccc1)c1ccc(Cn2c(SCc3cccc(F)c3)nc3cccnc32)cc1	0	0	0[12.7 µM]	0	-	0
CSCC[C@H](NC(=O)N1CCn2c1nc1ccccc12)C(=O)NCC1CCCO1 (stereo not given in full)	0	-	0	0	0	0
O=[N+]([O-])CC(c1ccc(F)cc1)c1c[nH]c2ccccc12 (stereo not given)	0	-	0	0	0	0
COc1ccc(NCc2nnc(SCc3ccc(Cl)cc3)n2-c2ccccc2)cc1	45µM	?	?	22µM	0	?
NC(=Nc1ccc(Br)cc1)c1ccccc1	0	0	-	0	0	0
CCOc1ccccc1-n1c(=S)sc2c(=O)n(-c3ccc(C)cc3)c(=S)[nH]c21	?	-	10µM	0	44.7µM	0
CCOc1cc(N2CCOCC2)c(OCC)cc1NC(=O)c1c(-c2ccccc2Cl)noc1C	45µM	?	35µM	40µM	0	?
Cc1ccc(/C=C/c2onc(C)c2S(=O)(=O)N2CCC(C(=O)NCC(C)c3ccccc3)CC2)cc1 (stereo not given)	0	-	0	0	-	0
Cc1ccc(-c2nn(CCC(=O)O)cc2CCC(=O)O)cc1	0	-	0	0	0	0
CN1CCN(c2ncc3nc(-c4ccccc4)c(=O)n(C4CC4)c3n2)CC1	-	-	0[0.501 µM]	-	0	-
CCOC(=O)C(=O)N1CCC(C(=O)OC)CC1	0	0	35µM	0	0	0
O=C(CCS(=O)(=O)c1nc(-c2cccs2)cc(C(F)(F)F)n1)Nc1ccc(OC(F)(F)F)cc1	0	-	0	0	-	0
CCOc1ccc2c(c1)c(N=Nc1cccc(C(=O)O)c1)c(O)n2C	?	0	?	?	0	0
CN(C(=O)CSc1nnc(-c2ccc(F)cc2)c2ccccc12)C1CCS(=O)(=O)C1 (stereo not given)	0	0	22µM	?	0	0
O=C(CSc1nc2ccccc2n1Cc1ccc(F)cc1)N1CCN(c2ccc(F)cc2)CC1	0	-	0	0	-	0
Cc1cccc(CNC(=O)Cn2nc(C)n3c(cc4cc(F)ccc43)c2=O)c1	0	-	0	0	-	0
Cc1ccc(COC(=O)c2ccc(-c3nnn(Cc4ccc(C)cc4)n3)cc2)cc1	0	-	0	0	-	0
N#Cc1c(-n2ncnc2-c2ccc(F)cc2)sc2c1CCCCC2	?	-	?	7.1µM	-	?
O=S(=O)(c1ccc2ccccc2c1)N1CCN(Cc2ccccn2)CC1	3.2µM	0	?	79µM	71µM	0
SMILES	JMJD2A Tudor inh	L3MBTL1 block	G9a inh	BAZ2B inh	Sfp PPTase inh	HP1b chromo inh
CC(C)[C@H](NC(=O)OCc1ccccc1)C(=O)OCC(=O)NCc1ccco1	?	-	-	-	-	0
O=C1Cc2ccccc2C(=O)N1c1cccc(Cl)c1	0	-	39.8µM	0	0	0
O=C(CSc1n[nH]c(-c2cccnc2)n1)OC1CCCCC1	22.4µM	0	0	0	0	0
COc1cc(/C=N/c2oc(C)c(C)c2C#N)cc(Br)c1O	?	0	10µM	?	0	0
O=C(NNS(=O)(=O)c1ccc([N+](=O)[O-])cc1)c1ccncc1	0	-	40µM	0	?	0
CN(C)c1cc2c(c(N(C)C)c1)C(=O)c1ccccc1C2=O	?	18µM	10µM	8.9µM	?	?
Cc1cc(/C=C2\SC(=S)NC2=O)c(C)n1C1CC1	45µM	0	?	45µM	0	0
CC(C)CN1CCNC(=O)C1CC(=O)NCCCN1CCCc2ccccc21 (stereo not given)	0	0	0[12.7 µM]	79µM	0	0
